Among the data in PubChem BioAssay (NCATS) are Z-AUC values, retold here.

Molecules are shown by their SMILES. Calls of active or inactive are those of the source. Calls come from the whole dose curve.

This test is described as follows: qHTS drug screen for cell cycle checkpoint inhibitors in PARPi-resistant BRCA-mutant ovarian cancer cell lines. (AID 1963452). To be noted: PEO1/OlaR viability, CellTiter-Glo luminescence, 96 h, stronger effect = lower value. In a few lines:
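PEO1, PEO4 and PEO1/OlaR ovarian cancer cells, 600 per well, exposed 96 h at 37C to a dilution series. Viability read by CellTiter-Glo luminescence, normalized to DMSO and empty wells; activity summarized as Z-AUC.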
On the technique in general: qHTS replaces the single test concentration by a dilution series.

Where [1] appears, read: measured here: PEO1 parental Z-AUC.

With `CN(C)Cc1ccc(-c2nc3cccc4c3n2CCNC4=O)cc1`, the Z-AUC was 0.426 (inactive). Further, under setting [1], the Z-AUC stood at 0.483. For the same compound, the Z-AUC (measured here: PEO4 Z-AUC) amounted to 0.475.

On to `CC(C)C[C@H](CC(=O)O)C(=O)N[C@@H](Cc1c[nH]c2ccccc12)C(=O)N[C@@H](C)c1ccccc1`, for which the Z-AUC was 1.58 (inactive). Further, under setting [1], the Z-AUC was found to be 1.54. Moreover, the Z-AUC (measured here: PEO4 Z-AUC) came to 1.63.

Regarding `CC(C)[C@H](CO)Nc1nc(Nc2ccc(C(=O)O)c(Cl)c2)c2ncn(C(C)C)c2n1`, the Z-AUC is -0.776 (inactive). For the same compound, the Z-AUC under setting [1] amounted to 0.263. Also, the Z-AUC (measured here: PEO4 Z-AUC) came to 0.0501.

On to `NC(=O)[C@@H](CCC(F)(F)F)N(Cc1ccc(-c2ncon2)cc1F)S(=O)(=O)c1ccc(Cl)cc1`, for which the Z-AUC is 0.459 (inactive). Besides, the Z-AUC under setting [1] came to 0.342. The Z-AUC (measured here: PEO4 Z-AUC) came out at 0.442.

In the case of `COc1cc2c(cc1OC)CN(CCc1ccc(NC(=O)c3cc(OC)c(OC)cc3NC(=O)c3cnc4ccccc4c3)cc1)CC2`, the Z-AUC was 0.969 (inactive). Moreover, the Z-AUC under setting [1] came to 1.41. Moreover, the Z-AUC (measured here: PEO4 Z-AUC) amounted to 1.02.

With `CN(C[C@@H]1COCCO1)S(=O)(=O)Nc1ccc2ccc3ncc(-c4cnn(C)c4)cc3c(=O)c2c1`, the Z-AUC was -0.656 (inactive). In addition, the Z-AUC under setting [1] was -0.332. The Z-AUC (measured here: PEO4 Z-AUC) is -0.0714.

Consider `CC#CCn1c(N2CCC[C@@H](N)C2)nc2c1c(=O)n(Cc1nc(C)c3ccccc3n1)c(=O)n2C`, for which the Z-AUC is -0.285 (inactive). For the same compound, the Z-AUC under setting [1] is 0.131. Further, the Z-AUC (measured here: PEO4 Z-AUC) was -0.262.

In the case of `O=C(Nc1cc(Cl)cc2c1[nH]c1cnccc12)c1cccnc1`, the Z-AUC was 0.696 (inactive). The Z-AUC under setting [1] was 0.253. Where the note is “measured here: PEO4 Z-AUC”, the Z-AUC was 0.368.

Take `CC(C)(C)Cn1c(N)nc2ccc(-c3[nH]c(C(C)(C)C)nc3-c3ccc(F)cc3)nc21`: the Z-AUC is -0.716 (inactive). Moreover, under setting [1], the Z-AUC was -1.14. The Z-AUC (measured here: PEO4 Z-AUC) was -1.15.

For `NC(=O)c1cnc(-c2ccc(C3(N)CCC3)cc2)c(-c2ccccc2)c1`, the Z-AUC was 0.0998 (inactive). The Z-AUC under setting [1] is -0.472. Besides, the Z-AUC (measured here: PEO4 Z-AUC) was -0.533.

As for `O=c1cc(CN2CCOCC2)occ1OCCCCCSc1ccnc2cc(C(F)(F)F)ccc12`, the Z-AUC was -0.111 (inactive). The Z-AUC under setting [1] is -0.421. Also, where the note is “measured here: PEO4 Z-AUC”, the Z-AUC was -0.0909.

Turning to `Cc1c(NC(=O)c2ccc(C(C)(C)C)cc2)cccc1-c1cn(C)c(=O)c(Nc2ccc(C(=O)N3CCOCC3)cc2)n1`, the Z-AUC was 1.16 (inactive). Further, the Z-AUC under setting [1] worked out at 0.745. The Z-AUC (measured here: PEO4 Z-AUC) was found to be 0.879.

As to `N#Cc1ccc(NC(=O)Nc2ccccc2Br)c2n[nH]nc12`, the Z-AUC was 1.45 (inactive). Further, under setting [1], the Z-AUC turned out to be 0.952. The Z-AUC (measured here: PEO4 Z-AUC) came out at 1.04.

As to `O=C(Nc1cccc(Br)c1)c1cccc(S(=O)(=O)N2CCCCCC2)c1`, the Z-AUC is -0.479 (inactive). Under setting [1], the Z-AUC came to 0.243. Besides, the Z-AUC (measured here: PEO4 Z-AUC) is -0.0385.

`COc1cc(NC(=O)c2ccc(-c3ccc(Cl)cc3)o2)cc(OC)c1`: the Z-AUC was -0.479 (inactive). Also, the Z-AUC under setting [1] is -0.389. The Z-AUC (measured here: PEO4 Z-AUC) is -0.303.

With `O=C(CCN1CCN(C(=O)OCc2cc(Cl)cc(Cl)c2)CC1)c1ccc2[nH]c(=O)oc2c1`, the Z-AUC was 0.428 (inactive). Besides, the Z-AUC under setting [1] was 0.576. Also, the Z-AUC (measured here: PEO4 Z-AUC) is 0.591.

For `C[N+](C)(C)CC(=O)O`, the Z-AUC is -0.734 (inactive). Besides, the Z-AUC under setting [1] was 0.456. Also, for the setting “measured here: PEO4 Z-AUC”, the Z-AUC was -0.678.

For `CCn1c(C(=O)N(C2CC2)C2CC2)cc2c3c(ncn3C)c(Nc3cc(C)n(C)n3)nc21`, the Z-AUC is 0.749 (inactive). The Z-AUC under setting [1] stood at 1.24. The Z-AUC (measured here: PEO4 Z-AUC) worked out at 1.3.

For the compound `O=c1cc(-c2ccc(O)cc2)oc2cc(O)cc(O)c12`, the Z-AUC is 0.475 (inactive). Besides, the Z-AUC under setting [1] was determined as 0.649. In addition, the Z-AUC (measured here: PEO4 Z-AUC) turned out to be 0.805.

In the case of `CCNc1cc(NC2CCC(O)CC2)nc(Nc2ccc3c(ccn3Cc3ccccc3)c2)n1` (centres undefined), the Z-AUC is 0.474 (inactive). For the same compound, the Z-AUC under setting [1] amounted to 0.235. Moreover, under “measured here: PEO4 Z-AUC”, the Z-AUC was 0.72.

For `CS(=O)(=O)N(Cc1ccco1)CC(O)Cn1c2ccccc2c2ccccc21` (centres undefined), the Z-AUC was 1.06 (inactive). The Z-AUC under setting [1] was 0.549. In addition, the Z-AUC (measured here: PEO4 Z-AUC) was 0.481.

Consider `CN(C)Cc1cccc(N=C(c2ccccc2)c2c(O)[nH]c3cc(C(=O)N(C)C)ccc23)c1`, for which the Z-AUC is -0.969 (inactive). For the same compound, the Z-AUC under setting [1] is -0.73. In addition, the Z-AUC (measured here: PEO4 Z-AUC) was -1.01.

`CC(=O)OC1C(C)OC(Oc2c(-c3ccc(O)cc3)oc3cc(O)cc(O)c3c2=O)C(O)C1OC(C)=O` (centres undefined): the Z-AUC is -0.58 (inactive). Also, the Z-AUC under setting [1] was -0.801. Moreover, for the setting “measured here: PEO4 Z-AUC”, the Z-AUC was -0.512.

Turning to `CC(C)(C)C(=O)Oc1ccc2c(c1)nc(NC(=O)c1cccc([N+](=O)[O-])c1)n2CCCO`, the Z-AUC was -0.205 (inactive). Moreover, the Z-AUC under setting [1] is 0.0755. The Z-AUC (measured here: PEO4 Z-AUC) is -0.141.

For the compound `CC[C@@]1(O)C[C@H](O[C@H]2C[C@H](N(C)C)[C@H](O[C@H]3C[C@H](O)[C@H](O[C@H]4CCC(=O)[C@H](C)O4)[C@H](C)O3)[C@H](C)O2)c2c(cc3c(c2O)C(=O)c2c(O)cccc2C3=O)[C@@H]1C(=O)OC`, the Z-AUC was -0.814 (inactive). In addition, the Z-AUC under setting [1] is -0.555. Moreover, the Z-AUC (measured here: PEO4 Z-AUC) is -0.946.

Consider `Nc1ncnc2ccccc12`, for which the Z-AUC was -0.0198 (inactive). The Z-AUC under setting [1] came out at 0.844. Moreover, the Z-AUC (measured here: PEO4 Z-AUC) turned out to be 0.705.

Turning to `COc1cccc2c1CCCC2CCCN1CCN(C2CCCCC2)CC1` (centres undefined), the Z-AUC is 0.972 (inactive). Further, the Z-AUC under setting [1] came out at 0.889. Where the note is “measured here: PEO4 Z-AUC”, the Z-AUC was determined as 0.366.

As to `C[C@H](NC(=O)c1sccc1OCc1ccc(Cl)cc1)c1ccccc1`, the Z-AUC was 0.368 (inactive). The Z-AUC under setting [1] was -0.143. Besides, the Z-AUC (measured here: PEO4 Z-AUC) is -0.0391.

For the compound `COc1ccc2cc(-c3nc(-c4ccc(S(C)=O)cc4)[nH]c3-c3ccncc3)ccc2c1` (centres undefined), the Z-AUC is -0.0857 (inactive). Besides, the Z-AUC under setting [1] was -0.107. The Z-AUC (measured here: PEO4 Z-AUC) was -0.281.

Turning to `Clc1ccc(C(c2ccc(Cl)cc2)n2cc[n+](CC(OCc3ccc(Cl)cc3Cl)c3ccc(Cl)cc3Cl)c2)cc1` (centres undefined), the Z-AUC is 0.167 (inactive). Further, the Z-AUC under setting [1] was -0.468. The Z-AUC (measured here: PEO4 Z-AUC) is -0.455.

In the case of `CC(=O)Nc1ccc([C@H](C)C(=O)Nc2ncc(C(C)C)s2)cc1`, the Z-AUC is -0.905 (inactive). Further, the Z-AUC under setting [1] is -1.74. The Z-AUC (measured here: PEO4 Z-AUC) is -1.22.

For `O=C(NOCC(O)CO)c1cc(Br)c(F)c(F)c1Nc1ccc(I)cc1F` (centres undefined), the Z-AUC is 0.348 (inactive). Also, the Z-AUC under setting [1] is 0.513. Also, the Z-AUC (measured here: PEO4 Z-AUC) was 0.38.

For `O=C(NCc1ccncc1)C12C[C@H]3C[C@@H](C1)CC(c1ccc(Cl)cc1)(C3)C2`, the Z-AUC was 0.0323 (inactive). Under setting [1], the Z-AUC was 0.866. Further, for the setting “measured here: PEO4 Z-AUC”, the Z-AUC amounted to 0.86.
